# FXN GAA850 act: frataxin GAA850 promoter activation. activation, % at 6 µM. HEK293 lucGAA850 FXN promoter luciferase reporter, 24 h; percent of 10 µM SAHA response. 0.56% of 360,000 active;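 active = activation above the average of all compounds screened plus 3 SD, cutoff fixed separately per campaign, cut at about 7.5% in these data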;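 also: 0% = DMSO wells and 100% = 10 µM SAHA wells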
# ssDAF12 agonist: activators of S. stercoralis DAF-12 nuclear receptor; HEK293 ssDAF-12/GRIP1 lit1-tk-luc reporter, luminescence; % of 3 µM dafachronic acid response; activation, % at 6.8 µM; 1% of 370,000 active; AID 652126;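 active = activation above the mean over all tested compounds plus 3 SD, cut at about 0.9% in these data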;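 also: 0% = DMSO-only wells and 100% = 3 µM delta7-dafachronic acid wells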
# hgDAF12 agonist: activates the H. glycines DAF-12 receptor ligand-binding domain. HEK293 GAL4-hgDAF12 UAS-luciferase reporter, agonist luminescence; normalized to butyrate control. activation, % at 6.8 µM. 1.8% of 370,000 active. AID 687014;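 active = activation above a cutoff set at the mean of all screened compounds plus 3 SD, cut at about 10% in these data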;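 also: 0% = DMSO wells and 100% = sodium butyrate wells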
# hcDAF12 agonist: H. contortus DAF-12 activation, primary screen | activation, % at 6.8 µM | HEK293 hcDAF-12 lit1-tk-luc reporter, luminescence; 0% DMSO, 100% Δ7-dafachronic acid | AID 652067 | 1.4% of 370,000 active;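 active = activation above the mean of all tested compounds plus 3 SD, cut at about 5.5% in these data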;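 also: 100% = response to 3 µM Δ7-dafachronic acid high control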
# DAX1 inh-1: blocks DAX1 repression of SF-1 activated StAR promoter; AID 652010; HEK293T StAR-luciferase reporter, SF-1/DAX-1 repression relief; inhibition, % at 6.8 µM; 1.1% of 370,000 active;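 active = inhibition above the mean over all tested compounds plus 3 SD, cut at about 3.6% in these data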;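 also: 0% = DAX-1 cells with DMSO and 100% = cells lacking DAX-1 with DMSO; higher inhibition means more luminescence from relief of DAX-1 repression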
# DAX1 inh-2: inhibitors of human orphan nuclear receptor DAX1 (NR0B1); HEK293 Gal4-DAX1 luciferase reporter, luminescence; 0.99% of 340,000 active; inhibition, % at 6.75 µM; AID 504766; P51843;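 active = inhibition above the mean over all tested compounds plus 3 SD, cut at about 4.2% in these data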;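 also: 0% = DAX1-transfected cells with DMSO and 100% = empty-vector control cells with DMSO; inhibition shows as a rise in luminescence from relieved DAX1 repression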
# Target sequence (P51843 207-470 limits assumed): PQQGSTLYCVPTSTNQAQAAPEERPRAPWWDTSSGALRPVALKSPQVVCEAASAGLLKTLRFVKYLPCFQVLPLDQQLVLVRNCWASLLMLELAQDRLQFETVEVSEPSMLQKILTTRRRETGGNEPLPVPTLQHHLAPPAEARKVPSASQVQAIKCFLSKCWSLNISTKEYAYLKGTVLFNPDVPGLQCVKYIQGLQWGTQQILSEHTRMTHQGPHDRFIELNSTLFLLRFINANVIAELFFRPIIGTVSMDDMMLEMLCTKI
# An asterisk follows results filed as active; x = no result shown. An excerpt weighted towards active compounds, which were near 4.5% of everything screened.
SMILES,FXN GAA850 act,ssDAF12 agonist,hgDAF12 agonist,hcDAF12 agonist,DAX1 inh-1,DAX1 inh-2
COc1ccc(NC2=NC(=S)N(c3ccccc3C)C23CCCCC3)cc1,-3,-1,-1,-1,0,1
Cc1ccnc(NC(=O)CNC(=O)Cc2cccc3ccccc23)c1,5,1.3*,9,2,3,3
COc1ccc(C(C(=O)N(C)C2CCCC2)N(Cc2ccc(F)cc2)C(=O)c2csc(-c3ccccc3)n2)cc1OC (stereo unspecified),x,-2,-4,-3,-1,x
O=C1N(Cc2ccccc2)c2ccccc2C12CCCc1oc(CCc3ccccc3)nc12 (stereo unspecified),x,-2,-3,-5,-1,x
COc1cccc(-c2nnc(SCc3cc(C)ccc3C)n2Cc2ccco2)c1,x,-2,-1,-3,-2,x
COc1ccc(C(=O)/C=C\c2ccc(NC(=O)c3cccs3)cc2)cc1,0,0,0,6.5*,-1,-2
O=C(CSc1nnc(COc2ccccc2)n1-c1ccccc1)Nc1ccc2c(c1)OCO2,x,-1,1,-1,-2,x
C/C(=N\NC(N)=O)c1ccc(-n2ccnc2)cc1,2,-1,1,-1,0,1
C/C(=N\NC(=O)c1c(Cl)cnn1C)c1cccnc1,4,-1,6,1,4.3*,2
Fc1ccc(N2CCN(C3=Nc4ccccc4Sc4ccccc43)CC2)cc1,x,1.3*,-7,-2,-1,x
O=C1NC(=Nc2ccc(O)cc2)S/C1=C/c1ccco1,-3,-1,-1,2,-2,-1
Cc1cccc(Nc2nc(-c3ccc4c(c3)OCCO4)cs2)c1,2,0,13*,5.8*,2,3
COc1ccc(C(=O)Nc2nccs2)cc1,6,0,10,3,2,5.7*
CC(=O)c1ccc([C@H](O)[C@H](C)C(=O)N(C)c2ccccc2)cc1,x,0,4,-2,-1,x
CCOC(=O)COC(=O)c1ccc(O)cc1,1,-1,0,2,0,0
Cc1ccccc1CNC(=O)C1CCCN(c2ncccn2)C1 (stereo unspecified),x,-1,-1,-1,0,x
CC(Oc1ccc(Cl)cc1Cl)C(=O)NNC(=O)c1cccnc1 (stereo unspecified),2,-1,0,-2,2,0
Cc1ccccc1CN1C(=O)c2ccccc2C1c1nnnn1C(C)C (stereo unspecified),x,0,0,-3,-1,x
Cc1ccsc1/C=N/Nc1nc(=O)[nH]nc1C,4,0,16*,2,2,2
CN(C)/C=C/C(=O)c1ccccc1,-1,0,6,1,0,2
CC(C)[C@H](NC(=O)Cc1ccccc1)C(=O)OCc1cc(=O)n2c(n1)sc1ccccc12,0,1.1*,4,3,0,0
O=C(O)c1ccc(S(=O)(=O)NN=Cc2c[nH]c3ccccc23)cc1,1,0,1,3,-1,1
COc1cccc(NC(=O)CN(C2=NC3CS(=O)(=O)CC3S2)c2cccc(C)c2)c1 (stereo unspecified),-3,1.2*,1,0,0,0
Cc1ccc(-n2nnc(-c3cccnc3)n2)cc1,3,0,9,2,2,1
O=C(COc1ccc(Cl)cc1Cl)c1ccc[nH]1,5,-1,7,0,0,8.0*
SMILES,FXN GAA850 act,ssDAF12 agonist,hgDAF12 agonist,hcDAF12 agonist,DAX1 inh-1,DAX1 inh-2
S=C(Nc1cccc(Cl)c1)OC1CCC12CCC(c1ccccc1)CC2 (stereo unspecified),x,-2,-2,3,-1,x
Cn1c(SCC(=O)Nc2ccccc2-c2ccccc2)nnc1-c1cnccn1,x,-1,2,-3,-1,x
CCn1cc(C(=O)NCCCN2CCCC(C)C2)c(=O)c2cc(S(=O)(=O)N(C)C3CCCCC3)ccc21 (stereo unspecified),1,-2,5,-2,1,1
CN(N=Nc1ccc([N+](=O)[O-])cc1)c1ccccc1,5,6.2*,7,2,2,1
COCCCNC(=S)NC(=O)c1ccc(C)cc1,4,1,13*,6.2*,3,1
Cc1ccc(Nc2cc(C)nc(N3CCOCC3)n2)cc1,3,0,4,5.7*,1,1
CCc1cccc(NC(=O)Cn2c3[n+](c4ccc(C(F)(F)F)cc42)CCCCC3)c1,4,-1,-5,0,0,-1
CCOC(=O)CC[C@@]1(C(=O)OCC)C[C@@H](CC(=O)NCCCOC)C(=O)N2CCCC=C21,x,1.6*,0,0,1,x
CCOC(=O)[C@]12CCC=C1N(Cc1ccco1)C(=O)[C@H](CC(=O)NCc1cccc3ccccc13)C2,x,-1,0,0,0,x
CC1CC(=O)C2=C(C1)Nc1ccccc1N=C2 (stereo unspecified),-1,-1,5,-2,0,0
COC(=O)[C@]12C[C@H](CC(=O)NCCc3ccccc3OC)C(=O)N(Cc3ccc4c(c3)OCO4)C1=C[C@H](C(C)C)O[C@@H]2C1CC1,x,-1,-1,-4,-2,x
COc1ccc2[nH]c(=O)c(CNc3ccccc3OC)cc2c1,2,-1,-1,3,0,4.5*
O=C(O)c1ccc(O)cc1O,1,0,-1,-1,0,1
CN(C)CCNc1nc2sc3c(c2c(=O)n1CCc1ccccc1)CCCCC3,0,-1,2,-1,1,7.0*
Cc1ccc(C(=O)N2CCC(C)CC2)cc1C,1,2.2*,4,-1,1,0
O=c1c2cc(N3CCOCC3)ccc2[nH]c(=S)n1CCCN1CCCCCC1,-2,0,1,-1,2,1
CC(C)n1nnnc1C1c2ccccc2C(=O)N1CCc1ccccc1F (stereo unspecified),x,0,15*,5.7*,2,x
Cc1nc2c3ccccc3n(CC#N)c(=O)n2n1,1,0,8,6.1*,1,0
COc1ccc(Cc2nc(=S)[nH][nH]2)cc1Br,2,-2,-2,-2,-1,4.5*
N#Cc1ccc(NC(=O)OC2CC3CC2[C@H]2CCCCN2[C@H]3Cc2ccccc2)cc1 (stereo partly specified),x,0,0,-2,-1,x
CC(=O)Cc1nsc(NC(=O)c2ccc(COc3ccccc3C)o2)n1,0,-1,-1,-3,0,0
CCc1c2c3n4c1CCC[C@@H]4C[C@@H]3O[Si](C(C)C)(C(C)C)OC(C)C2=O (stereo partly specified),x,-1,1,-3,x,x
O=C1C(=NO)CCc2ccccc21,-1,1.3*,1,5,-2,2
COCCN(C(=O)COC(=O)c1ccc2c(c1)OCO2)c1c(N)n(Cc2ccccc2)c(=O)[nH]c1=O,-1,-2,0,-1,-1,4.4*
FC(F)(F)c1cnc(COc2cc(Cl)cc(Cl)c2)c(Cl)c1,-1,-1,3,0,0,5.8*

# Source: PubChem BioAssay
